Experimental data: PubChem BioAssay (EPA / NIEHS)
Results filed as inconclusive are left out. Calls of active or inactive are those of the source. How the source made its calls, unless noted: active means hit-call score of the fitted dose curve at least 0.9, where 1 is the maximum; inconclusive means response in the unintended direction; inactive means score below 0.9.

Experiments:
[1] = TOX21_p53_BLA_p2_viability: Viability Assessment in the Tox21 HCT-116 p53 Agonism Beta-lactamase Assay, Phase 2 (AID 2283591);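 further: actives lower the ATP signal meaning cytotoxicity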
Method in brief: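 HCT116 p53-bla cells, 4000/well, dosed after 5 h plating (217-fold dilution of DMSO stocks) and incubated 16 h at 37C. Viability taken as cellular ATP by CellTiter-Glo luminescence after 30 min RT; signal loss marks cytotoxicity.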

[2] = target: Cellular tumor antigen p53 (Homo sapiens) (UniProt P04637); assay: TOX21_p53_BLA_p2_ratio: Tox21 HCT-116 p53 Agonism Beta-lactamase Assay, Ratio, Phase 2 (AID 2283592)
Sequence of Cellular tumor antigen p53 (Homo sapiens) (P04637 whole entry, looked up): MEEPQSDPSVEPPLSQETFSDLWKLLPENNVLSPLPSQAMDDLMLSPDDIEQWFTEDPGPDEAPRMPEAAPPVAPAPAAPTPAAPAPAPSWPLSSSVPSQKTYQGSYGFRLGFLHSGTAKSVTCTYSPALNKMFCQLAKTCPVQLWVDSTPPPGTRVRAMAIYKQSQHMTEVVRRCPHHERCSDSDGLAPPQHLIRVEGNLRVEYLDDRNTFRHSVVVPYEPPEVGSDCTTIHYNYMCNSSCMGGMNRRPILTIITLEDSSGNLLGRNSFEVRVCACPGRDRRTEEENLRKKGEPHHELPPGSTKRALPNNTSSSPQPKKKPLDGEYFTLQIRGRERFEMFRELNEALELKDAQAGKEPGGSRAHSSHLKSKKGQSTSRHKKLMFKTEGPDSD
Method in brief: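 Readout: blue/green (460/530 nm) FRET emission ratio after 2 h CCF4-AM loading at room temperature, excitation 405 nm. HCT116 p53 bla cells, 16 h compound exposure at 37C, 5% CO2; agonist direction fitted against DMSO baseline.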

[3] = TOX21_p53_BLA_p3_viability: Viability Assessment in the Tox21 HCT-116 p53 Agonism Beta-lactamase Assay, Phase 3 (AID 2283593);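 further: cells exposed to compound for 16 h before reading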
Method in brief: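 HCT116 cells, 4000/well, dosed 5 h after plating by pin transfer (217-fold dilution from DMSO stock) and incubated 16 h at 37C, 5% CO2. Viability read as ATP luminescence with CellTiter-Glo after 30 min at room temperature.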

[4] = target: Cellular tumor antigen p53 (Homo sapiens) (UniProt P04637); assay: TOX21_p53_BLA_p3_ratio: Tox21 HCT-116 p53 Agonism Beta-lactamase Assay, Ratio, Phase 3 (AID 2283596)
Method in brief: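 Cells were seeded at 4000/well, rested 5 h at 37C, then dosed with DMSO compound solutions (217-fold dilution) for 16 h. CCF4-AM substrate was loaded for 2 h at room temperature, and the 460/530 nm emission ratio was fitted for gain of signal versus DMSO.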

[5] = TOX21_p53_BLA_p4_viability: Viability Assessment in the Tox21 HCT-116 p53 Agonism Beta-lactamase Assay, Phase 4 (AID 2283597);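 further: hits lower the luminescence signal meaning cytotoxicity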
Method in brief: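 ATP content by CellTiter-Glo luminescence, 30 min RT, read after the beta-lactamase ratio step. Cells: HCT116, 4000/well, compound added after 5 h, exposure 16 h at 37C. Signal loss = reduced viability.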

[6] = target: Cellular tumor antigen p53 (Homo sapiens) (UniProt P04637); assay: TOX21_p53_BLA_p5_ratio: Tox21 HCT-116 p53 Agonism Beta-lactamase Assay, Ratio, Phase 5 (AID 2283599)
Method in brief: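 HCT-116 p53-bla cells (4000/well) plated 5 h, dosed with compound (217-fold DMSO dilution) for 16 h at 37 C; CCF4-AM substrate 2 h at room temperature. Activity is the 460/530 nm emission ratio (405 nm excitation), fitted in gain-of-signal direction versus DMSO.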

[7] = TOX21_p53_BLA_p5_viability: Viability Assessment in the Tox21 HCT-116 p53 Agonism Beta-lactamase Assay, Phase 5 (AID 2283600)
Method in brief: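 ATP luminescence (CellTiter-Glo, 30 min, RT) served as the viability read-out, with loss of signal indicating cytotoxicity. Compounds in DMSO were pinned at a 217-fold dilution onto 4000 cells/well and incubated 16 h, 37C.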

[8] = target: Cellular tumor antigen p53 (Homo sapiens) (UniProt P04637); assay: TOX21_p53_BLA_p4_ratio: Tox21 HCT-116 p53 Agonism Beta-lactamase Assay, Ratio, Phase 4 (AID 2283601)
Method in brief: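 HCT-116 p53 beta-lactamase reporter cells (4000/well) preincubated 5 h, then compound (217-fold dilution of DMSO stock) for 16 h at 37C. CCF4-AM substrate added 2 h at room temperature; 460/530 nm emission ratio fitted upward versus DMSO.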

[9] = CCTE_Harrill_HTTr_Viability_MCF7: CCTE's 6-hour Cell Viability Assessment for the High-Throughput Transcriptomics (HTTr) Platform, in MCF-7 cells cultured in DMEM + 10% fetal bovine serum, Harrill Lab (AID 2284010; active means hit-call score of the fitted dose curve at least 0.9, where 1 is the maximum; inactive means score below 0.9)
Method in brief: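 PI exclusion, high-content imaging; 8-pt dilution series, 6 h exposure; bidirectional fit vs DMSO (neg. ctrl/baseline); gain of signal = loss of membrane integrity.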

PGR (gene 5241) [10] = target: PGR (gene 5241) (UniProt P06401); assay: TOX21_PR_BLA_Followup_Antagonist_ratio: Tox21 HEK293 Progesterone Receptor (PR) Antagonism Beta-lactamase Follow-Up Assay, Ratio (AID 2283934)
Sequence of PGR (gene 5241) (P06401 whole entry, looked up, the tested form may be a part): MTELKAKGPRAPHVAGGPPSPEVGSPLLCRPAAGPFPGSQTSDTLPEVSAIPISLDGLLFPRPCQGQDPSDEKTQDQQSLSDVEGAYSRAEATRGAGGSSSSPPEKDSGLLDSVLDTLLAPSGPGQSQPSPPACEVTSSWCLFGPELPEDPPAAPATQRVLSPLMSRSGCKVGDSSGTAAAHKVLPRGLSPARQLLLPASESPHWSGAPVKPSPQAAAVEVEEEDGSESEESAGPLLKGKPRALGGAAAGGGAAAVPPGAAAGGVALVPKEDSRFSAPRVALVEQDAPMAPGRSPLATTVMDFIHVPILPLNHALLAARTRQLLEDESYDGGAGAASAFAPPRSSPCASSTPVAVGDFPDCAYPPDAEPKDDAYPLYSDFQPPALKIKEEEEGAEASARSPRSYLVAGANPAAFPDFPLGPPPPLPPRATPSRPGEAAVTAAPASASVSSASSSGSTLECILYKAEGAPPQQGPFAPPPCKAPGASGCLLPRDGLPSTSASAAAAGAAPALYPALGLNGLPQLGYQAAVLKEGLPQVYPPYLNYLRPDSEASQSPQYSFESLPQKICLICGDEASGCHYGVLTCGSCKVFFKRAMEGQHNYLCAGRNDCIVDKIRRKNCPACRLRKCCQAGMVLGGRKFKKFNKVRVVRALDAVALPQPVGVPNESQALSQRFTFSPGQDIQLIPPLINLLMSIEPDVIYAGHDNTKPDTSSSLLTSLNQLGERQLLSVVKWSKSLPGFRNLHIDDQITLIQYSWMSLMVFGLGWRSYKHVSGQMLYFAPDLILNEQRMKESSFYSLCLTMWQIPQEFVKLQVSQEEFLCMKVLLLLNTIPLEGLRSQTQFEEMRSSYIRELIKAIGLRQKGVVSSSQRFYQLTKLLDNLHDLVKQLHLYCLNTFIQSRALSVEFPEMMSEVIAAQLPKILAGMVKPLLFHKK
Method in brief: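 Read-out: blue/green beta-lactamase FRET ratio (cleaved ch2 over uncleaved ch1), fitted relative to DMSO baseline. Cells: PR-UAS-bla HEK293T, GAL4-UAS reporter, stimulated with 1 nM R5020 final; 16 hr compound exposure, 37C.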

[11] = TOX21_PR_BLA_Followup_Agonist_viability: Viability Assessment in the Tox21 HEK293 Progesterone Receptor (PR) Agonism Beta-lactamase Follow-Up Assay (AID 2283935);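 further: signal loss means lower viability so actives are cytotoxic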
Method in brief: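 Luminescent ATP quantitation (CellTiter-Glo, 30 min, room temperature) in the same wells as the beta-lactamase read, on PR-UAS-bla HEK293T cells exposed to compound for 16 hr at 37C in 2% charcoal-stripped serum.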

[12] = TOX21_PR_BLA_Followup_Antagonist_viability: Viability Assessment in the Tox21 HEK293 Progesterone Receptor (PR) Antagonism Beta-lactamase Follow-Up Assay (AID 2283936);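 further: cells exposed to compound with R5020 agonist for 16 h; hits lower the luminescence signal meaning cytotoxicity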
Method in brief: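 PR-UAS-bla HEK293T cells in medium with 2% charcoal-stripped FBS were treated with compounds plus R5020 for 16 hr at 37C. After the beta-lactamase read, CellTiter-Glo was added to the same wells and luminescence read after 30 min at room temperature.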

PGR (gene 5241) [13] = target: PGR (gene 5241) (UniProt P06401); assay: TOX21_PR_LUC_Followup_Agonist: Tox21 HEK293 Progesterone Receptor (PR) Agonism Luciferase Follow-Up Assay (AID 2283937; active means hit-call score of the fitted dose curve at least 0.9, where 1 is the maximum; inactive means score below 0.9)
Method in brief: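 Luminescence read-out (ONE-Glo, 30 min at room temperature) of PR-driven luciferase in HEK293-PR-A-luc cells after 16 h compound exposure at 37C; gain of signal fitted relative to DMSO baseline.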

PGR (gene 5241) [14] = target: PGR (gene 5241) (UniProt P06401); assay: TOX21_PR_LUC_Followup_Antagonist: Tox21 HEK293 Progesterone Receptor (PR) Antagonism Luciferase Follow-Up Assay (AID 2283938);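 further: curve fitted upward as signal gain over DMSO baseline despite antagonist label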
Method in brief: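 Luminescence from ONE-Glo reagent, measured after 30 min at room temperature, served as readout. Cells (HEK293 carrying PR-A-luc) had been treated 16 h at 37C with DMSO-dissolved compounds. Activity was fitted against DMSO controls.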

[15] = TOX21_PR_LUC_Followup_Agonist_viability: Viability Assessment in the Tox21 HEK293 Progesterone Receptor (PR) Agonism Luciferase Follow-Up Assay (AID 2283941);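 further: loss of signal means cytotoxicity so actives lower viability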
Method in brief: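 Cytotoxicity counter-screen: ATP content by CellTiter-Glo luminescence, loss of signal = reduced viability. HEK293-PR-A-luc, 3,000 cells/well, compound exposure 16 h, 37C.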

Measured: AC50

Oc1cccc[c]1[Hg][Cl]
active: [1] 4.03 µM | [2] 8.58 µM | [3] 9.5 µM | [4] 18.6 µM | [5] 4.24 µM | [6] 6.39 µM | [7] 3.94 µM | [8] 8.72 µM

Oc1c(Cl)c(Cl)cc(Cl)c1Cl
inactive: [1] | [3] | [5]
active: [2] 12.2 µM | [4] 13.4 µM | [6] 18.7 µM | [8] 22.6 µM

CCCC(C)(COC(N)=O)COC(=O)NC(C)C (configuration not stated)
inactive: [1] | [2] | [3] | [4] | [5] | [6] | [7] | [9]

CCOP(=S)(OCC)Oc1cc(Cl)c(Br)cc1Cl
active: [5] 72.9 µM | PGR (gene 5241) [10] 6.49 µM | PGR (gene 5241) [14] 5.76 µM
not listed: [9]
inactive: all other assays above
